Measurements from article PMC5540273 (PLoS ONE, 2017).

Tests used:
Details in all cases: concentration: 1 μM, replicates: in singlicate; n = 1
[1] = tested on: T1, RSK4(Kin.Dom.1-N-terminal)
T1 construct: gene RPS6KA6

[2] = tested on: T2, RSK4(Kin.Dom.2-C-terminal)
T2 construct: gene RPS6KA6

[3] = tested on: S6K1
[4] = tested on: SBK1
[5] = tested on: SGK2
[6] = tested on: SGK3
[7] = tested on: SGK
[8] = tested on: SIK2
[9] = tested on: SIK
[10] = tested on: SLK
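Further: KINOMEscan kinase panel screen.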

| SMILES | %Inh [1] | %Inh [2] | %Inh [3] | %Inh [4] | %Inh [5] | %Inh [6] | %Inh [7] | %Inh [8] | %Inh [9] | %Inh [10] |
| --- | --- | --- | --- | --- | --- | --- | --- | --- | --- | --- |
| Cl.NC(=O)c1cccc(Nc2nccc(Nc3ccc(Oc4c(Cl)cccc4Cl)c(Cl)c3)n2)c1 [GW659009] | 0% | 0% | 0% | 24% | 4% | 0% | 19% | 0% | 90.2% | 0% |
| CN(c1ccc(NC(=O)Nc2cc(C(F)(F)F)ccc2F)cc1)c1ccnc(Nc2ccc(S(N)(=O)=O)cc2)n1 [GW809893] | 5% | 0% | 40% | 0% | 0% | 22% | 1% | 1% | 22% | 96.3% |
| COc1cccc(NC(=O)NC2CCN(c3ccnc(Nc4cc(OC)c(OC)c(OC)c4)n3)C2)c1 (centres unmarked) [GSK1379763] | 0% | 0% | 0% | 15% | 0% | 7% | 0% | 4% | 0% | 42% |
| O=C(Nc1cccc(-c2nn3ncccc3c2-c2ccnc(Nc3ccccc3)n2)c1)c1c(F)cccc1F [GSK198271] | 1% | 22% | 0% | 13% | 0% | 4% | 0% | 6% | 44% | 95% |
| CCn1c(-c2nonc2N)nc2c(C#CC(C)(C)O)ncc(OCCCCN)c21.O=C(O)C(F)(F)F.O=C(O)C(F)(F)F [GSK507274] | 2% | 7% | 1% | 44% | 12% | 2% | 0% | 5% | 2% | 1% |
| COc1cc(Nc2ncc3c(C)nc(-c4cc5ccccc5[nH]4)n3n2)cc(OC)c1OC [GW869516] | 7% | 3% | 0% | 0% | 0% | 1% | 0% | 29% | 20% | 63% |
| c1ccc(-c2cnc3nccnn23)cc1 [AH20685] | 0% | 0% | 10% | 5% | 0% | 0% | 0% | 0% | 0% | 11% |
| Nc1ncnc2c1nc(-c1ccccc1)n2-c1ccccc1 [SKF-97293] | 36% | 0% | 29% | 53% | 0% | 16% | 23% | 0% | 8% | 0% |
| O=C(NC1CCN(c2ccnc(Nc3ccc(F)cc3)n2)C1)c1cc2ccccc2s1 (centres unmarked) [GSK1379716] | 0% | 24% | 0% | 24% | 0% | 0% | 14% | 6% | 11% | 32% |
| Cc1ccc(F)c(C(=O)Nc2cccc(-c3nn4ccccc4c3-c3ccnc(Nc4cccc(F)c4)n3)c2)c1F [GSK361061] | 0% | 13% | 0% | 100% | 4% | 2% | 11% | 29% | 68% | 94.2% |
| c1ccc(Oc2ccc(Nc3ccnc4cc(-c5ccc(CNCCN6CCOCC6)o5)ccc34)cc2)nc1 [GW567145] | 0% | 0% | 0% | 8% | 0% | 0% | 17% | 78% | 96.4% | 8% |
| C[C@@H](Oc1cc(-n2cnc3cc(-c4ccnc(NCCS(C)(=O)=O)c4)ccc32)sc1C(N)=O)c1ccccc1Cl [GSK907232] | 20% | 14% | 0% | 1% | 13% | 0% | 4% | 50% | 20% | 99% |
| COc1cc2c(cc1OCCN1CCNCC1)ncc1c3ccc(C#N)cc3[nH]c21 | 73% | 7% | 52% | 63% | 46% | 34% | 67% | 79% | 18% | 23% |
| Cc1ccc(S(=O)(=O)Nc2ccc(Nc3nccc(Nc4cccc5[nH]ncc45)n3)cc2)cc1 [GSK581271] | 0% | 0% | 14% | 26% | 9% | 0% | 0% | 67% | 36% | 0% |
| COc1ccc(-c2coc3ccc(-c4nnc(SCc5ccc(OC)c(C(F)(F)F)c5)o4)cc23)cc1 | 25% | 16% | 0% | 0% | 6% | 28% | 0% | 21% | 10% | 9% |
| COc1ccc(CNC(=O)NC2CCN(c3ccnc(Nc4ccc(F)cc4)n3)CC2)cc1 [GSK1379788] | 0% | 12% | 0% | 0% | 0% | 0% | 0% | 0% | 0% | 7% |

| SMILES | %Inh [1] | %Inh [2] | %Inh [3] | %Inh [4] | %Inh [5] | %Inh [6] | %Inh [7] | %Inh [8] | %Inh [9] | %Inh [10] |
| --- | --- | --- | --- | --- | --- | --- | --- | --- | --- | --- |
| Cc1ccc(C)c(NC(=O)NC2CCN(c3ccnc(Nc4ccc(F)cc4)n3)C2)c1 (centres unmarked) [GSK1379720] | 0% | 6% | 8% | 1% | 2% | 0% | 0% | 0% | 0% | 0% |
| O=C(O)C(F)(F)F.O=C(O)C(F)(F)F.O=c1[nH]ccc2nc(N[C@@H]3CCCNC3)nc(Nc3ccc(S(=O)(=O)N4CCOCC4)cc3)c12 [GSK2177277] | 99.4% | 52% | 98.8% | 92.7% | 96.1% | 99.2% | 88% | 84% | 78% | 98.4% |
| COc1cc(Nc2nccc(-c3c(-c4cccc(NC(=O)c5c(F)cccc5F)c4)nn4ncccc34)n2)cc(OC)c1OC [GSK327238] | 10% | 6% | 38% | 28% | 0% | 1% | 0% | 26% | 78% | 99.2% |
| COC(=O)Nc1nc2cc(Oc3ccc(NC(=O)Nc4cc(C(F)(F)F)ccc4F)cn3)ccc2[nH]1.Cl.Cl [GW681170] | 0% | 0% | 12% | 0% | 1% | 6% | 12% | 0% | 0% | 36% |
| COc1ccc(Nc2nccc(NCCNC(=O)c3cc4ccccc4s3)n2)cc1 [GSK1379896] | 0% | 0% | 7% | 20% | 6% | 0% | 0% | 0% | 0% | 18% |
| CCS(=O)(=O)c1ccc(OC)c(Nc2nccc(-c3c(-c4cccc(NC(=O)c5c(F)cccc5F)c4)nn4ncccc34)n2)c1 [GSK326180] | 0% | 0% | 6% | 0% | 5% | 0% | 0% | 0% | 3% | 54% |
| O=C(Nc1cccc(Oc2ccc3nc(NC(=O)C4CC4)cn3n2)c1)c1ccccc1C(F)(F)F | 0% | 0% | 0% | 0% | 7% | 0% | 0% | 28% | 1% | 32% |
| CCc1ccc(-c2ccc3c(c2)-c2c(cnn2C)S(=O)(=O)N3C)cc1 | 0% | 0% | 4% | 0% | 0% | 0% | 0% | 4% | 6% | 0% |
| COCCOCCOc1cc2ncc3c4ccc(C#N)cc4[nH]c3c2cc1OC | 90% | 0% | 61% | 81% | 58% | 47% | 89% | 83% | 13% | 45% |
| Cc1cccc(NC(=O)Nc2ccc(Oc3ncnc4ccn(C)c34)cc2)c1 | 0% | 0% | 0% | 0% | 0% | 0% | 0% | 7% | 10% | 0% |
| Cc1cccc(Nc2nc(N[C@H]3CCNC3)ncc2C(N)=O)c1.Cl [GSK2197149] | 30% | 23% | 5% | 42% | 12% | 0% | 0% | 30% | 35% | 30% |
| CCCCc1nn2ncccc2c1-c1ccnc(Nc2ccc(N3CCN(C)CC3)cc2)n1 [GW684941] | 0% | 82% | 0% | 30% | 0% | 0% | 24% | 84% | 83% | 69% |
| Cn1cc(-c2ccc3c(c2)CCN3C(=O)Cc2cccc(Cl)c2)c2c(N)ncnc21 [GSK2606590] | 0% | 19% | 0% | 9% | 0% | 0% | 0% | 0% | 10% | 67% |
| CCn1c(-c2nonc2N)nc2c(C#CC(C)(C)O)nc(OC[C@H](N)c3ccccc3)cc21 [GSK943949] | 0% | 0% | 4% | 0% | 18% | 0% | 6% | 0% | 2% | 6% |
| CN1CCN(Cc2cccc(-c3ccc4c(Nc5ccc(Oc6ccccc6)cc5)ccnc4c3)c2)CC1 [GW578342] | 0% | 0% | 0% | 11% | 0% | 1% | 7% | 1% | 0% | 0% |
| CN(C)S(=O)(=O)c1cc(-c2ccc3nccc(-c4cccc(S(N)(=O)=O)c4)c3c2)cnc1N [GSK1669921] | 2% | 44% | 19% | 15% | 6% | 16% | 5% | 10% | 0% | 2% |
